Laboratory results reported in PubChem BioAssay (Tox21).
Inconclusive results are not listed. A number with no mark means an inactive call. Active and inactive are the calls of the source. The call rests on the fitted dose curve; in most records, active means well fitted cell-killing curve with a large enough effect in the repeat runs; inconclusive means weak or mixed curves, or effect the other way; inactive means no such curve, though single readings can be large or run the other way.

experiment: qHTS assay to identify small molecule agonists of the vitamin D receptor (VDR) signaling pathway - cell viability counter screen (AID 743224); conditions: VDR-bla HEK293T viability, CellTiter-Glo luminescence, 16 h; series mostly up to 62.6 µM
How it was run: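 Plated VDR-bla cells (4 h, 37C) received compound, incubated 16 h, then LiveBLAzer substrate 2 h RT; CellTiter-Glo added afterwards, luminescence read at 30 min.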
Further: nearly all actives have a fitted effect of over 50% in size.
On the % scale 0 is the no-effect control and ±100 the full control effect.

Compound | outcome
c1ccc(Oc2ccccc2)cc1 | inactive
O=c1[nH]cnc2[nH]ncc12 | inactive
CCNc1ccccc1 | inactive
O=C1C(c2[nH]c3ccccc3c2O)=Nc2ccccc21 | inactive
CCCCOC(=O)c1ccc(N)cc1 | inactive
CCCOC(=O)c1ccccc1 | inactive
COC(=O)CCCC(=O)OC | inactive
CC(O)CC(C)(C)O (stereo not given) | inactive
CN(C)CCOC(=O)COc1ccc(Cl)cc1 | inactive
CN/C(=C\[N+](=O)[O-])NCCSCc1csc(CN(C)C)n1 | inactive
CC(=O)CC(C)(C)O | inactive
CC(C)=CCl | inactive
O=S(=O)(O)c1ccccc1 | inactive
COC(=O)c1cccnc1 | inactive
COc1ccc(OC)cc1 | inactive
O=C(O)c1ccc(C(=O)O)c(C(=O)O)c1 | inactive
CC(=O)c1ccc(O)cc1 | inactive
CCOC(=O)c1ccc(N)cc1 | inactive
COc1cc(OC)c(C(=O)CCCN2CCCC2)c(OC)c1 | inactive

Compound | outcome
CC(C)c1cccc(C(C)C)c1 | inactive
NCCNCCN | inactive
Cc1ccc([N+](=O)[O-])cc1S(=O)(=O)O | inactive
Cc1ccc2ncccc2c1 | inactive
CC(C)CC(=O)CC(C)CC(C)C (stereo not given) | inactive
OC1C(O)C(O)C(O)C(O)C1O (stereo not given) | inactive
O=C1CCCC1 | inactive
CCCCCCCC=O | inactive
CC(C)(C#N)c1cc(Cn2cncn2)cc(C(C)(C)C#N)c1 | inactive
CC(=O)OCc1ccco1 | inactive
CCCCCCCCCCCCCCCCO | inactive
Cc1ccc(S(=O)(=O)N=C=O)cc1 | inactive
O=S(=O)(O)c1ccc(N=Nc2c(O)ccc3cc(S(=O)(=O)O)ccc23)cc1 | inactive
CCc1ccccc1CC | inactive
Nc1nc(N)nc(-c2ccccc2)n1 | inactive
COc1ccc([N+](=O)[O-])cc1N | inactive
CC(C)CCCCCCCOC(=O)CCCCC(=O)OCCCCCCCC(C)C | inactive
CC1(C)CC(N)CC(C)(CN)C1 (stereo not given) | inactive

experiment: qHTS assay to identify small molecule antagonists of the vitamin D receptor (VDR) signaling pathway - cell viability counter screen (AID 743225); conditions: VDR-bla HEK293T viability, CellTiter-Glo luminescence, 16 h; series mostly up to 61 µM
How it was run: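 Cells (VDR-UAS-bla HEK 293T) are plated, rested 4 h at 37C, dosed with compound and 3 nM final 1-alpha,25-dihydroxy vitamin D3, and incubated 16 h. Viability is taken from CellTiter-Glo luminescence in the reporter wells.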

Compound | outcome | viability change, negative = cytotoxic
c1ccc(Oc2ccccc2)cc1 | inactive | 
O=c1[nH]cnc2[nH]ncc12 | inactive | 
CCNc1ccccc1 | inactive | 
O=C1C(c2[nH]c3ccccc3c2O)=Nc2ccccc21 | inactive | 
CCCCOC(=O)c1ccc(N)cc1 | inactive | 
CCCOC(=O)c1ccccc1 | inactive | 
COC(=O)CCCC(=O)OC | inactive | 
CC(O)CC(C)(C)O (stereo not given) | inactive | 
CN(C)CCOC(=O)COc1ccc(Cl)cc1 | inactive | 
CN/C(=C\[N+](=O)[O-])NCCSCc1csc(CN(C)C)n1 | inactive | 
CC(=O)CC(C)(C)O | inactive | 
CC(C)=CCl | inactive | 
O=S(=O)(O)c1ccccc1 | inactive | 
COC(=O)c1cccnc1 | inactive | 
COc1ccc(OC)cc1 | inactive | 
O=C(O)c1ccc(C(=O)O)c(C(=O)O)c1 | inactive | 
CC(=O)c1ccc(O)cc1 | inactive | 
CCOC(=O)c1ccc(N)cc1 | inactive | 
COc1cc(OC)c(C(=O)CCCN2CCCC2)c(OC)c1 | inactive | 

Compound | outcome | viability change, negative = cytotoxic
CC(C)c1cccc(C(C)C)c1 | inactive | 
NCCNCCN | inactive | 
Cc1ccc(C(C)C)c(O)c1 | inactive | 
Cc1ccc([N+](=O)[O-])cc1S(=O)(=O)O | inactive | 
Cc1ccc2ncccc2c1 | inactive | 
CC(C)CC(=O)CC(C)CC(C)C (stereo not given) | inactive | 
OC1C(O)C(O)C(O)C(O)C1O (stereo not given) | inactive | 
O=C1CCCC1 | inactive | 
CCCCCCCC=O | inactive | 
CC(C)(C#N)c1cc(Cn2cncn2)cc(C(C)(C)C#N)c1 | inactive | 
CC(=O)OCc1ccco1 | inactive | 
CCCCCCCCCCCCCCCCO | inactive | 
Cc1ccc(S(=O)(=O)N=C=O)cc1 | inactive | 
O=S(=O)(O)c1ccc(N=Nc2c(O)ccc3cc(S(=O)(=O)O)ccc23)cc1 | inactive | 
CCc1ccccc1CC |  | 4.82% [at 15.1 µM]
Nc1nc(N)nc(-c2ccccc2)n1 | inactive | 
COc1ccc([N+](=O)[O-])cc1N | inactive | 
CC(C)CCCCCCCOC(=O)CCCCC(=O)OCCCCCCCC(C)C | inactive | 
CC1(C)CC(N)CC(C)(CN)C1 (stereo not given) | inactive | 
